Screens as filed in PubChem.
Only some compounds are listed: those with a hit (about 2.4% of all), similar ones and a draw of the others.
D2 ag-1 = HTS Assay for Allosteric Agonists of the Human D2 Dopamine Receptor: Primary Screen for Agonists. D(2) dopamine receptor (Homo sapiens), P14416. hit rate 0.53% among 340,000. HEK293 T-REx D2 cells, calcium flux agonist mode. activation, % at 2 µM;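 active means activation over 3 SD above normal in the single-dose calcium agonist read, cut at about 30% in these data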
Target sequence (P14416 whole entry, looked up): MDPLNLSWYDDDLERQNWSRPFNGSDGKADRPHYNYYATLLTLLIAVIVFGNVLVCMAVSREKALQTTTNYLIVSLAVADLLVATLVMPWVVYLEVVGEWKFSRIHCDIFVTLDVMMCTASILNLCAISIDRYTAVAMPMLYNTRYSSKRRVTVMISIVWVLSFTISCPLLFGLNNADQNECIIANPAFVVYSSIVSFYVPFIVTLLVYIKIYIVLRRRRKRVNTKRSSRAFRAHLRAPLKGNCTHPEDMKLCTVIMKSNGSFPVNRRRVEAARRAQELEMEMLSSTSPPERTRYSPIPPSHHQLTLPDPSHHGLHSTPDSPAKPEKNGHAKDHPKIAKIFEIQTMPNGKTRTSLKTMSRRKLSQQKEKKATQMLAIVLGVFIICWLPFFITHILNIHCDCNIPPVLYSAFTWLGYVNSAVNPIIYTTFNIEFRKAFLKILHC
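In this primary screen, compounds producing a positive calcium signal within 180 s of addition to tetracycline-induced, force-coupled HEK293 Trex D2 cells are flagged; cells are dye-loaded with a no-wash calcium kit beforehand.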
D2 PAM-1 = Beta-Arrestin HTS for Positive Allosteric Modulators of the Human D2 Dopamine Receptor: Potentiators. D(2) dopamine receptor (Homo sapiens), P14416. hit rate 0.23% among 360,000. potentiation, % (no concentration beside the values). DiscoveRx D2 beta-arrestin cells, luminescence, 90 min; 100% = 57 uM dopamine signal; in the data active means potentiation above about 50%; inconclusive means mostly about 30% to 49%
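D2 cells co-treated with compound plus 50 nM dopamine (EC20) for 90 min at 37 deg C to detect potentiation. Beta-arrestin recruitment was read as enzyme-fragment luminescence after 1 h at ambient temperature. Full response was set by 57 uM dopamine.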
D2 PAM-2 = HTS Assay for Positive Allosteric Modulators of the Human D2 Dopamine Receptor: Primary Screen for Potentiators | D(2) dopamine receptor (Homo sapiens), P14416 | HEK293 T-REx D2, calcium flux, EC20 dopamine potentiation | potentiation, % at 10 µM | hit rate 0.34% among 340,000;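 active means potentiation over 3 SD above the plate norm, cut at about 30% in these data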
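Primary screen. Calcium kinetics in induced HEK293 T-REx D2 cells: compound pre-addition 180 s, EC20 dopamine, 180 s more.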
D2 ag-2 = Beta-Arrestin HTS for Positive Allosteric Modulators of the Human D2 Dopamine Receptor: Agonists; D(2) dopamine receptor (Homo sapiens), P14416; DiscoveRx PathHunter D2 beta-arrestin, luminescence, 90 min; 100% = 57 uM dopamine signal; activation, % (no concentration beside the values); hit rate 0.084% among 360,000; AID 624465, 2012; in the data active means activation above about 40%; inconclusive means between about 15% and that limit
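Agonist mode: compounds alone added to overnight-plated D2 PathHunter cells for 90 min at 37 C, with 57 uM final dopamine (EC100) defining full response. Beta-arrestin recruitment detected by chemiluminescent reagent, read after 1 h at ambient temperature.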
D2 antagonist = HTS Assay for Allosteric Antagonists of the Human D2 Dopamine Receptor: Primary Screen for Antagonists; D(2) dopamine receptor (Homo sapiens), P14416; HEK293 TREx D2 cells, calcium flux, dopamine EC80; inhibition, % at 10 µM; hit rate 2% among 340,000; AID 485344, 2010; in the data active means inhibition above about 30%; inactive means below that, where a call was filed
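In this primary screen, negative modulation is detected by tracking calcium flux after an EC80 dopamine challenge in inducible HEK293 T-REx D2 cells preexposed to test compound for 180 s.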
D3 ag = qHTS of D3 Dopamine Receptor Agonist: D3 Dopamine Receptor B-arrestin Agonist Confirmatory Assay | shares compounds with D2 ag-1 | DiscoveRx D3 beta-arrestin cells, luminescence, 90 min | Potency, µM (doses to about 76.9 µM), usual class: activators | hit rate 4% among 2,300 | AID 720506, 2013; further: nearly all actives have a fitted effect of over 70% in size
D2 ag-3 = qHTS of D3 Dopamine Receptor Agonist: D2 Dopamine Receptor B-arrestin Agonist Counterscreen. shares compounds with D2 ag-1. DiscoveRx PathHunter D2 beta-arrestin, luminescence, 90 min; response scale: percent relative to full dopamine signal. Potency, µM (doses to about 76.9 µM), hits mostly activators. hit rate 5.9% among 2,300; further: nearly all actives have a fitted effect of over 70% in size
Each line names hits and unclear results; the compound was inactive in the other large screens (follow-up assays come after a bar, where shown). Unless noted, the call rests on the fitted dose curve; in most records, active means well fitted activation curve with a large enough effect; inconclusive means small, poorly fitted or top-dose-only effect; inactive means flat fitted curve, though single readings scatter.

CCCOc1ccc(NC(=O)CC2C(=O)N(c3ccc(Cl)cc3)C(=O)N2CCc2ccncc2)cc1 (stereo unspecified)	none (no result: D2 PAM-1, D2 PAM-2, D2 ag-2, D2 antagonist)
COc1ccc(NC(=O)CCN2CCN(Cc3ccccc3)CC2)c(OC)c1	D2 antagonist 41.0 | D3 ag inactive | D2 ag-3 inactive
O=C1CCC(C(=O)N2CCN(c3ccccc3)CC2)CN1CC1CCCCC1 (stereo unspecified)	D2 ag-1 62 | D3 ag inactive | D2 ag-3 inconclusive
O=C(CCS(=O)(=O)c1cccc2nsnc12)N1CCN(C(=O)c2ccco2)CC1	none
Nc1nonc1-c1nc2ccccc2n1CC(=O)N1CCCCC1	none
COCCCNC(=O)CN1C(=O)COc2ccc(S(=O)(=O)N3CCOCC3)cc21	none
CN1CCN(c2oc(-c3cccs3)nc2S(=O)(=O)c2ccccc2)CC1	none
CC(C)(C)C1CCC(OCC(O)CN2CCN(c3ccccc3)CC2)CC1 (stereo unspecified)	D2 ag-1 68, D2 ag-2 inconclusive, D2 antagonist 74 | D3 ag 0.35µM | D2 ag-3 inconclusive
COc1ccc(OC)c(-c2cc(C(=O)NCc3cccs3)no2)c1	none
Cc1ccc(CNC(=O)CN2C(=O)CCn3nc(-c4ccccc4)cc32)cc1	none (no result: D2 PAM-1, D2 ag-2, D2 antagonist)
O=C(NCCCN1CCN(c2ccccc2F)CC1)Nc1ccccc1[N+](=O)[O-]	D2 ag-1 73, D2 ag-2 inconclusive, D2 antagonist 99 | D3 ag inactive | D2 ag-3 inconclusive
Clc1ccccc1CN1CCc2nc(N3CCN(c4ncccn4)CC3)ncc2C1	none (no result: D2 PAM-1, D2 ag-2, D2 antagonist)
CCCCNC(=O)N1CCc2ccccc2C1	none
COCCNC(=O)c1cccc(OC2CCN(C(C)COc3ccccc3)CC2)c1 (stereo unspecified)	D2 ag-1 44.8 | D3 ag inactive | D2 ag-3 inactive
O=c1c(=O)n(-c2ccccc2)ccn1Cc1c(F)cccc1Cl	none (no result: D2 PAM-1, D2 ag-2, D2 antagonist)
Cc1ccsc1CCN1C(=O)N(c2ccc(F)cc2)C(=O)C1CC(=O)Nc1ccccc1 (stereo unspecified)	none (no result: D2 PAM-1, D2 ag-2, D2 antagonist)
Cc1cc(=O)[nH]c2c(C)cc(S(=O)(=O)NCc3ccccc3)cc12	D2 ag-1 36 | D3 ag inactive | D2 ag-3 inactive
Nc1nc(N)nc(-c2ccc(Cl)c(Cl)c2)n1	none | D3 ag inactive | D2 ag-3 inactive
N#Cc1c(-n2ncnc2-c2ccccc2Cl)sc2c1CCCCC2	none (no result: D2 PAM-1, D2 PAM-2, D2 ag-2, D2 antagonist)
COc1ccc(-c2cc3ccccc3oc2=O)cc1NC(=O)c1ccc(Br)o1	none
CCN(CC1CCCN(CCc2cccc(F)c2)C1)C(=O)c1ccoc1C (stereo unspecified)	none (no result: D2 ag-1, D2 PAM-2, D2 antagonist)
COc1cc2c(cc1OC)C1CC(=O)C(CC(C)C)CN1CC2 (stereo unspecified)	D2 ag-1 48 | D3 ag inactive | D2 ag-3 inactive
CCCC(c1nnnn1Cc1ccc(OC)cc1)N1CCN(c2ccccc2)CC1 (stereo unspecified)	D2 ag-1 45, D2 ag-2 inconclusive | D3 ag inactive | D2 ag-3 inconclusive
O=C(NCCN1CCN(c2ccccc2)CC1)C1CCN(S(=O)(=O)c2cccc3nsnc23)CC1	D2 ag-2 inconclusive, D2 antagonist 55 (no result: D2 PAM-2) | D3 ag inconclusive | D2 ag-3 inactive
Cc1ccccc1C(=O)NCCNC(=O)c1ccccn1	none
Cc1ccc(CCNC(=O)C2CCN(S(=O)(=O)c3c(C)nn(C)c3C)CC2)cc1	none
O=C(NCCC1CCCCN1S(=O)(=O)c1ccccc1)C(=O)NCCN1CCOCC1 (stereo unspecified)	none
O=C(O)CC/C(=N\Nc1ccc(S(=O)(=O)N2CCCC2)cc1[N+](=O)[O-])c1cccs1	none
CC(OC(=O)Cc1c(F)cccc1Cl)C(=O)NC1CCCCC1C (stereo unspecified)	none | D3 ag inactive | D2 ag-3 inactive
COc1ccc2c(c1)CC(C(=O)NCCCN1CCN(c3ccc(F)cc3)CC1)CO2 (stereo unspecified)	none (no result: D2 PAM-1, D2 ag-2, D2 antagonist)
CCOc1ccc(CCNC(=O)c2nn(C)c3c2CSc2ccccc2-3)cc1	none (no result: D2 PAM-1, D2 ag-2, D2 antagonist)
CC1(c2ccccc2)NC(=O)N(CC(=O)N2CCOCC2)C1=O (stereo unspecified)	none
Cn1nc(C(F)(F)F)c(C#N)c1N1CCN(c2ccccn2)CC1	none | D3 ag inactive | D2 ag-3 inactive
CC(=O)Nc1ccc(S(=O)(=O)NCCC(=O)NCCOc2ccccc2)cc1	none | D3 ag inactive | D2 ag-3 inactive
CCOC(=O)c1ccccc1NC(=O)c1cnc(N2CCOCC2)c2ccccc12	none (no result: D2 PAM-1, D2 ag-2, D2 antagonist)
O=C(Nc1ccc2nc(SCC(=O)N3CCCc4ccccc43)sc2c1)c1ccccc1	none (no result: D2 PAM-1, D2 ag-2, D2 antagonist)
CCn1c(N2CCN(S(=O)(=O)c3ccccc3C(F)(F)F)CC2)nc2ccccc21	D2 ag-2 inconclusive | D3 ag 13µM | D2 ag-3 inconclusive
COc1ccc(NS(=O)(=O)c2ccc(C)c(C(=O)N3CCC3)c2)cc1	D2 ag-1 73, D2 antagonist 49 | D3 ag inactive | D2 ag-3 inactive
NS(=O)(=O)c1ccc(-c2ccc(/C=N/NC(=O)c3ccc([N+](=O)[O-])cc3)o2)cc1	none
O=C(NCCc1ccc(Cl)cc1)C(=O)NCC(c1ccc2c(c1)OCO2)N1CCOCC1 (stereo unspecified)	none (no result: D2 PAM-1, D2 ag-2, D2 antagonist)
CCN(CCN(C)C)C(=O)C1CCN(S(=O)(=O)c2c(C)noc2/C=C/c2ccccc2F)CC1	none
CC(=O)Nc1ccc(C(=O)OCCCOC(=O)c2ccc(NC(C)=O)cc2)cc1	D2 ag-1 76.4 | D3 ag inactive | D2 ag-3 inactive
Cc1cccc(CC(=O)Nc2cccnc2)c1	none | D3 ag inactive | D2 ag-3 inactive
COc1ccc(-n2c(C)c(C(C)=O)c3cc(OC(C)=O)ccc32)cc1	none
